# Measurements from PubChem BioAssay (Tox21).
# Inconclusive results are not listed. A call without a number means that no potency is given here. Some structures have more than one record in an assay (separate samples or runs), and their calls can disagree. Calls of active or inactive are those of the source. The call rests on the fitted dose curve; in most records, active means well fitted cell-killing curve with a large enough effect in the repeat runs; inconclusive means weak or mixed curves; inactive means flat fitted curve, though single readings scatter.
# Test: qHTS assay to identify small molecule antagonists of the estrogen receptor beta (ER-beta) signaling pathway - cell viability counter screen (AID 1259382); further: nearly all actives have a fitted effect of over 55% in size
# Conditions: ER-beta-UAS-bla HEK293T viability, CellTiter-Glo luminescence, 16 h; series mostly up to 92.4 µM
# Excerpt: U.S. Tox21 Program National Center for Advancing Translational Sciences [NCATS] NIH Chemical Genomics Center [NCGC] U.S. Environmental Protection Agency [EPA] National Institutes of Environmental Health Sciences [NIEHS] National Toxicology Program [NTP] U.S. Food and Drug Administration [FDA] Tox21 Assay Overview: Estrogen receptor (ER), a nuclear hormone receptor, plays an important role in development, metabolic homeostasis and reproduction. Two subtypes of ER, ER-alpha and ER-beta, have similar expression patterns with some uniqueness in both types. Endocrine disrupting chemicals (EDCs) and their interactions with steroid hormone receptors like ER causes disruption of normal endocrine function. To identify the compounds that inhibit ER signaling, an ER-beta-UAS-bla GripTite cell line (Life Technologies, Madison, WI, USA) containing a beta-lactamase reporter gene under the control of an UAS response element was used to screen Tox21 10K compound library. The cytotoxicity of the Tox21 compound library against the ER-beta-bla cell line was tested in parallel by measuring the cell viability using CellTiter-Glo assay in the same wells.
# Tox21 Assay Protocol Summary: ER-beta-UAS-bla HEK293T cells were dispensed at 2,000 cells/4 uL of assay medium containing 2% charcoal stripped FBS per well into black wall/clear-bottom 1536-well plates using a Multidrop Combi (ThermoFisher Scientific, Waltham, MA) dispenser. After the assay plates were incubated at a 37C and 5% CO2 for 6 hr, 23 nL of compounds dissolved in DMSO, positive controls or DMSO only was transferred to the assay plate by a Pintool station (Kalypsys, San Diego, CA), followed by addition of 1 uL (1nM as final concentration) of 17-beta-estradiol (E2) in assay medium using a Flying Reagent Dispenser (FRD, Aurora Discovery, San Diego, CA). The plates were incubated at 37C and 5% CO2 for 16 hr. Then 1 uL of LiveBLAzer B/G FRET substrate was added using a Flying Reagent Dispenser, the plates were incubated at room temperature for 2 hours, and fluorescence intensity was measured by an Envision plate reader (PerkinElmer, Shelton, CT). For cell viability readout that measures cytotoxicity, 4 uL/well of CellTiter-Glo reagent was added into the assay plates using a FRD. After 30 min incubation at room temperature, the luminescence intensity in the plates was measured using a ViewLux (PerkinElmer) plate reader.
# Potency means the concentration at half of the fitted maximal effect.
row,SMILES,Potency
1,Nc1ccn([C@H]2CC[C@@H](CO)O2)c(=O)n1,inactive
2,O=C(c1ccccc1)C(O)c1ccccc1 (stereo not given),inactive
3,C1N2CN3CN1CN(C2)C3,inactive
4,O=C1CN(/N=C/c2ccc([N+](=O)[O-])o2)C(=O)N1,inactive
5,NC(=O)NC1NC(=O)NC1=O (stereo not given),inactive
6,O=C(O)/C=C\C(=O)O,inactive
7,COc1c2occc2cc2ccc(=O)oc12,inactive
8,Nc1ccc(S(=O)(=O)Nc2nccs2)cc1,inactive
9,CCOc1ccc(NC(=O)CC(C)O)cc1 (stereo not given),inactive
10,CCC1(c2ccccc2)C(=O)NCNC1=O,inactive
11,CC(O)C(=O)O (stereo not given),inactive
12,O=C(O)CCCCC(=O)O,inactive
13,CCCCC1C(=O)N(c2ccccc2)N(c2ccccc2)C1=O,inactive
14,N=C(N)c1ccc(OCCCCCOc2ccc(C(=N)N)cc2)cc1,inactive
15,CCCCC(CC)COC(=O)/C=C/c1ccc(OC)cc1 (stereo not given),inactive
16,CC1(C)[C@@H]2CC[C@@]1(C)C(=O)C2,inactive
17,O=C(O)CS,inactive
18,CCCN(CCC)S(=O)(=O)c1ccc(C(=O)O)cc1,inactive
19,O=S(=O)(O)c1ccc2cc(O)ccc2c1,inactive
20,NC(N)=O,inactive

row,SMILES,Potency
1,O=C(O)c1[nH]n(-c2ccc(S(=O)(=O)O)cc2)c(=O)c1N=Nc1ccc(S(=O)(=O)O)cc1,inactive
2,CC(=O)OCC(COC(C)=O)OC(C)=O,inactive
3,Cc1ccc(O)cc1,inactive
4,OC(Cn1cncn1)(Cn1cncn1)c1ccc(F)cc1F,inactive
5,Cc1cc(=O)[nH]c(=S)[nH]1,inactive
6,O=C(O)c1cc(N=Nc2ccc(S(=O)(=O)Nc3ccccn3)cc2)ccc1O,inactive
7,O=C(O)c1cccnc1,inactive
8,O=C(O)CCC(=O)O,inactive
9,CC(O)CN(CCN(CC(C)O)CC(C)O)CC(C)O (stereo not given),inactive
10,CCCCCCCCCCCCCCCC(=O)O,inactive
11,C[C@]12C=CC(=O)C=C1CC[C@@H]1[C@@H]2[C@@H](O)C[C@@]2(C)[C@H]1CC[C@]2(O)C(=O)CO,inactive
12,CCCC(CCC)C(=O)O,inactive
13,COc1ccc2[nH]cc(CCNC(C)=O)c2c1,inactive
14,Cc1cn([C@H]2C[C@H](N=[N+]=[N-])[C@@H](CO)O2)c(=O)[nH]c1=O,inactive
15,NC(=O)c1cnccn1,inactive
16,O=c1cc[nH]c(=S)[nH]1,inactive
17,OCCc1ccccc1,inactive
18,O=C(C1CCCCC1)N1CC(=O)N2CCc3ccccc3C2C1 (stereo not given),inactive
19,c1ccc2[nH]ccc2c1,26.9 µM (active) and inactive
20,CCCC(O)C(CC)CO (stereo not given),inactive
